# Compound activity from PubChem BioAssay.
# The list is not random: actives were taken first. Their share in the collection is about 9%.
# IMPase Li cell: qHTS Assay for Identifying the Cell-Membrane Permeable IMPase Inhibitors: Potentiation with Lithium. 0.35% of 210,000 active. Potency, µM (doses to about 59.4 µM), inactives show top-dose activity, negative = IMPase inhibition, actives largely listed as inhibitors. CHO-M1 cells, IP1 TR-FRET (IP-One), carbachol + lithium; active means well fitted curve in the direction sought with a large enough effect; inconclusive means small, poorly fitted or top-dose-only effect, or another doubt; inactive means no such curve, though single readings can be large; an effect the other way counts as inactive or inconclusive;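 further: IP1 builds up when IMPase is blocked and the TR-FRET signal falls; plate controls were basal vehicle for no effect and high inhibitor control for full effect; nearly all actives have a fitted effect of over 50% in size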
#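 CHO cells stably expressing M1 receptor (2000/well, cultured 16–30 h) treated 30 min at 37C with compound plus low lithium. Cytosolic IP1 by TR-FRET (665/620 ratio and 620 channel) after 10 min lysis; AC50 by Hill fit.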
# HPGD inh: qHTS Assay for Inhibitors of HPGD (15-Hydroxyprostaglandin Dehydrogenase); 15-hydroxyprostaglandin dehydrogenase [NAD(+)] (Homo sapiens), P15428; purified HPGD, NADH fluorescence kinetic, PGE2 substrate; Potency, µM, without a hit: at the top dose activity change, negative = inhibition, usual class: inhibitors; 4.3% of 150,000 active
# Target sequence (P15428 whole entry, looked up): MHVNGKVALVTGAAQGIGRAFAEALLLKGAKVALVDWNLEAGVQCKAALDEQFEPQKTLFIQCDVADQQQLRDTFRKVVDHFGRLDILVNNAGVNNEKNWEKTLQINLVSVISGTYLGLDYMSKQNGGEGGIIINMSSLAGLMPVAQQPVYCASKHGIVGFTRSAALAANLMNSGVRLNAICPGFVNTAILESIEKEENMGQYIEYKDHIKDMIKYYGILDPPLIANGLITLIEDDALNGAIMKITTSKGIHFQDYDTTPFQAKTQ
#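 NADH formation kinetics: reaction with 30 uM PGE2 and 1 mM NAD+ (final), 20 nM enzyme, Tris-HCl pH 8 with Tween 20, after 15 min compound preincubation at room temperature. Fluorescence change, last versus first of five reads.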
# Lamin A splicing: qHTS Assay for Modulators of Lamin A Splicing | HeLa LMNA splicing GFP/RFP minigene ratio, 48 h | 0.01% of 200,000 active | Potency, µM (top dose mostly 46.1 µM), for inactives: at the top dose ratio change, negative = inhibition, most hits filed as inhibitors | AID 1487, 2009; active means well fitted inhibition curve with a large enough effect in the signal ratio, with a control signal flat, not every such curve was filed as active; inconclusive means small, poorly fitted or top-dose-only effect, or effect the other way, or a change in a side signal; the % refers to the signal ratio
#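 Read-out is the ratio of GFP to DsRed2 object intensity, acquired by 488 nm laser-scanning cytometry on HeLa lamin A-EGFP minigene reporter cells. Compound incubation 48 hrs at 37 °C in Opti-MEM with 2% FBS; DMSO 0.5% final.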
# ALDH1A1 block: qHTS Assay for Inhibitors of Aldehyde Dehydrogenase 1 (ALDH1A1); Potency, µM (titrated, usually from 75.3 µM), inactives show top-dose activity, negative = inhibition, most hits filed as inhibitors; Purified ALDH1A1, NADH fluorescence, propionaldehyde substrate; Aldehyde dehydrogenase 1A1 (Homo sapiens), P00352; 7.3% of 220,000 active;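 further: plate controls were no enzyme wells and a reference inhibitor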
# Target sequence (P00352 whole entry, looked up): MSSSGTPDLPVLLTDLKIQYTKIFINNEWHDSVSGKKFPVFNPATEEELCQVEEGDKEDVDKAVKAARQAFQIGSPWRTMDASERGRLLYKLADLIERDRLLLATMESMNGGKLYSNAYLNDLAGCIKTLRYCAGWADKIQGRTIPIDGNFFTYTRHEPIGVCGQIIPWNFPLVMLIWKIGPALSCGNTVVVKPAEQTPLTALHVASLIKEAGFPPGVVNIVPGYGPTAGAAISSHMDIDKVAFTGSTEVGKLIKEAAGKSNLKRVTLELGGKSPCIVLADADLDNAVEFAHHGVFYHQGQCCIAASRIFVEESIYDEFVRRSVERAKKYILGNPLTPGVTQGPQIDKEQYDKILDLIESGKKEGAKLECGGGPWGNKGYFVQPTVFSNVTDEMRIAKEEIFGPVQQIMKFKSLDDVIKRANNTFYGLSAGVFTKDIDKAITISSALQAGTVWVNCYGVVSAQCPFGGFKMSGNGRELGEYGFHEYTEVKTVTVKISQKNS
# KinaseGlo FLuc: Counterscreen for Luciferase (Kinase-Glo TM) Inhibition; Luciferin 4-monooxygenase (Photuris pensylvanica), Q27757; Kinase-Glo luciferase, ATP luminescence, 8 min; Potency, µM (highest dose often 38.3 µM), for inactives: top-dose activity change, negative = inhibition, hits mostly inhibitors; 0.28% of 200,000 active; active means well fitted curve in the direction sought with a large enough effect; inconclusive means small, poorly fitted or top-dose-only effect, or another doubt; inactive means no such curve, though single readings can be large; an effect the other way counts as inactive or inconclusive; further: nearly all actives have a fitted effect of over 60% in size
#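 Kinase-Glo luciferase light output from ATP and luciferin was measured with 10 uM ATP, within the enzyme's linear range. Buffer: 50 mM imidazole pH 7.2, 50 mM KCl, 7 mM MgCl2, 0.01% Tween 20, 0.05% BSA; luminescence read after 8 min at ambient temperature.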
# * = called active by the depositor; i = inactive; ? = inconclusive; . = no result shown; [ ] = dose if it differs, or a comment. Unless noted, the call rests on the fitted dose curve; in most records, active means well fitted inhibition curve with a large enough effect (not every such curve was filed as active); inconclusive means small, poorly fitted or top-dose-only effect, or another doubt; inactive means no such curve, though single readings can be large or run the other way. Unless noted, on the % scale 0 is the no-effect control and ±100 the full control effect; potency means the concentration at half of the fitted maximal effect.
SMILES,IMPase Li cell,HPGD inh,Lamin A splicing,ALDH1A1 block,KinaseGlo FLuc
Cc1ccc(S(=O)(=O)NCCCCCC(=O)Nc2ccccn2)cc1,23%[38.3 µM],-3%,-12%,22µM*,-2%
C=CCNC(=S)N/N=C/c1ccc(-c2cc(Cl)ccc2Cl)o1,-13%[38.3 µM],?,?,?,-2%
CCOC(=O)C1CCCN(S(=O)(=O)c2ccc(C)cc2)C1 (stereo not given),9%,-12%,-16%,8.9µM*,2%
O=C(CN1C(=O)c2ccccc2C1=O)NCCc1c[nH]c2ccccc12,0%,-13%,4%,6%,0%
COc1ccc(/C=C2\CCC/C(=C\C=N\N(C)C)C2=O)cc1,30%,.,.,4µM*,0%
Cc1ccsc1/C=N/n1c(-c2cc(-c3ccccc3)n[nH]2)n[nH]c1=S,.,.,.,-2%,.
O=C(Cc1ccccc1[N+](=O)[O-])NCc1ccc2c(c1)OCO2,-4%,-8%,5%,-2%,-6%
Cc1ccnc(N2C(=O)c3ccccc3C2O)c1 (stereo not given),-9%[38.3 µM],-4%,-11%,3%,11µM*
CN(C)c1ccc(C(=S)N2CCN(c3ccc([N+](=O)[O-])cc3)CC2)cc1,.,.,.,1µM*,.
CCC(=O)N[C@@H]1Cc2ccccc2[C@@H](c2ccccc2)C1,15%,-2%,.,-8%,-3%
CCOC(=O)N1CCN(C(=O)CSCc2ccccc2)CC1,-4%,-7%,-6%,-14%,-2%
COc1ccc(CCn2c(=S)[nH]c3cc(C(=O)NCc4ccco4)ccc3c2=O)cc1OC,-11%[38.3 µM],?,9%,0.05µM*,5%
Cc1ccc(S(=O)(=O)N/N=C/c2c(F)cccc2Cl)cc1,28%,-9%,-24%,28µM*,7%
CCN(CC)C(=O)CN1C(=O)NC2(CCc3ccccc3C2)C1=O (stereo not given),2%,.,-17%[46 µM],10%,3%
Cc1cccc(NC(=O)CSc2nnc(CNC(=O)c3ccc(S(=O)(=O)N(C)C)cc3)n2-c2ccccc2)c1,0%,5%,?,7.1µM*,-3%
COc1ccccc1C(OC(=O)c1cccs1)C(=O)NCc1ccco1 (stereo not given),-14%[38.3 µM],-25%,-5%,25µM*,-4%
CC(C)N1CCc2c(sc(NC(=O)c3ccc(S(=O)(=O)N4CCOCC4)cc3)c2C#N)C1,-26%[38.3 µM],-14%,-3%,10µM*,2%
O=C(C1CCN(S(=O)(=O)N2CCCCC2)CC1)N1CCCCC1,-4%,20µM*,5%,?,-2%
COc1cccc(CNC(=O)CCCN2C(=O)CSc3c2c(C)nn3-c2ccccc2)c1OC,.,.,-8%[46 µM],.,.
Cn1ncc2c(Nc3cccc(C(=O)O)c3)ncnc21,6%[38.3 µM],-18%,5%,13µM*,0%
COc1cccc(C(=O)NCc2ccc3[nH]c(C)cc3c2)c1,-4%,.,.,28µM*,-3%
O=[N+]([O-])c1cc(Br)cc(/C=N/n2cnnc2)c1O,-5%,.,.,?,-5%
Cc1ccc(Nc2nc(C)cc(C)n2)c(C(=O)O)c1,.,.,11%[46 µM],.,.
COc1ccc(N2C(=O)c3ccccc3NC2(C)C)cc1,1%,.,-5%[46 µM],?,0%
CCN1C(=O)[C@H]2[C@H]3[C@H](O)[C@H](O)C/C(=N/OC/C=C(\C)CCC=C(C)C)[C@@H]3CC[C@@H]2C1=O,.,.,.,7%[13.5 µM],.
SMILES,IMPase Li cell,HPGD inh,Lamin A splicing,ALDH1A1 block,KinaseGlo FLuc
Cc1ccc(C)n1-c1ccc(NC(=O)c2ccccc2)cc1,11%,-11%,?,-14%,-2%
O=c1nc(-c2ccccc2)c2ccccc2[nH]1,-27%[38.3 µM],?,4%,?,15%
O=C1C2C3C=CC(C3)C2C(=O)N1c1ccccc1 (stereo not given),14%[38.3 µM],-14%,?,-1%,-3%
CCOCC(=O)N1CCN(c2cccc(Cl)c2)CC1,-1%,.,.,3.2µM*,-4%
CN(C#N)c1nc(Cl)nc(Nc2cccc(Cl)c2)n1,4%,-21%,-15%,4µM*,2%
COC(=O)c1cc2c(C)nn(-c3ccccc3)c2s1,2%[38.3 µM],?,8%,?,0%
Cc1ccccc1Oc1ccc(NC(=O)C2CC=CCC2C(=O)O)cc1 (stereo not given),-1%,1%,?,2.2µM*,-2%
O=C(NC(=S)N1CCN(c2ccc(Cl)cc2[N+](=O)[O-])CC1)c1ccco1,8%,?,?,-3%,3%
O=c1cc(-c2ccccc2)oc2ccccc12,2%,8.9µM*,.,-17%,.
O=C1C2C3C=CC(C4CC34)C2C(=O)N1/N=C/c1ccc(-c2ccc(F)cc2[N+](=O)[O-])o1 (stereo not given),30%[38.3 µM],20µM*,-22%,?,1%
CCN1C(=O)C(CC(=O)Nc2ccc(OC)cc2)N(Cc2cccs2)C1=S (stereo not given),9%[38.3 µM],-9%,-1%,-3%,1%
COc1cccc([C@H]2Oc3ccc(OC)cc3/C(=N\OC[C@@H](O)[C@@H]3O[C@@H]4OC(C)(C)O[C@@H]4[C@H]3O)[C@@H]2O)c1,.,.,.,-8%[13.5 µM],.
O=C(OCC(=O)c1c[nH]c2ccccc12)c1ccc([N+](=O)[O-])s1,18%,.,.,0.71µM*,6%
CCC(=O)N1c2ccccc2CC1C(=O)NCCc1ccc(SC)cc1 (stereo not given),.,.,-20%[46 µM],.,.
CC/C=C\CC[C@H](OC(=O)c1ccc(Br)cc1)C1=CCCCC1=O,.,.,.,1%[13.5 µM],.
COC(=O)c1ccccc1NC(=S)NC(=O)c1cccc2ccccc12,-6%[38.3 µM],-24%,4%,10µM*,-3%
O=C(C1=C[C@H](c2ccc(C(F)(F)F)cc2)C[C@H](OCc2ccc(CO)cc2)O1)N1CCCCCCC1,1%,.,.,?,.
Cc1cc2oc(=O)cc(CN3CCN(Cc4ccccc4)CC3)c2cc1Cl,1%[38.3 µM],?,?,?,-3%
COC(=O)c1ccc(-c2ccc(/C=N/N3C(=O)C4C5C=CC(CC5)C4C3=O)o2)cc1 (stereo not given),21%,.,.,i,-3%
COc1cccc(/C=C/C(=O)Nc2ccc3nc4n(c(=O)c3c2)CCCC4)c1OC,10%,.,.,?,.
CC(=O)n1c2ccccc2c2c1c1ccccc1n2C,-4%[38.3 µM],?,?,?,1%
NCCC[C@@H](CC(=O)N[C@@H]1CCNC[C@H]1C(=O)N[C@H](CC(=O)N[C@@H](CCC(=O)O)CC(=O)O)Cc1ccccc1)NC(=O)C[C@H](CO)NC(=O)[C@@H]1CNCC[C@H]1N,-4%,-8%,.,1%,1%
CC(C)OCCCNC(=O)CN1C(=O)CSc2ccc(S(=O)(=O)N3CCOCC3)cc21,.,.,-11%[46 µM],.,.
